PubChem BioAssay (NCATS)
Results filed as inconclusive are left out. Activity calls are given as the source filed them. The call rests on the fitted dose curve; in most records, active means well fitted curve in the direction sought with a large enough effect; inconclusive means small, poorly fitted or top-dose-only effect, or another doubt; inactive means no such curve, though single readings can be large; an effect the other way counts as inactive or inconclusive.

Columns and labels:
[1] = Cellular Toxicity (caspase-3) NIH 3T3 (AID 666);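 further: caspase signal read after 16 h compound exposure; 0% = DMSO basal and 100% = 100 µM tamoxifen stimulation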
How it was run: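 Luminescence from aminoluciferin released by caspase-3/7 cleavage of a peptide substrate served as read-out. Mouse fibroblast NIH 3T3 cells were exposed to compounds over a concentration range for 16 hours, and AC50 values came from standard Hill modelling.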

[2] = Cellular Toxicity (caspase-3) Renal Proximal Tubule (AID 667); settings: renal proximal tubule cells; at 91.7 µM (top of the series), primary cells freshly taken from rat, solvent-only wells 0%, staurosporine 100% unless noted;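 further: cells exposed to compound for 16 hours at 37 °C before detection; 0% = DMSO basal and 100% = 10 µM staurosporine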
How it was run: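 In qHTS format, rat primary proximal tubule cells seeded at 1000 per well are exposed to compounds for 16 hours at 37 °C. An increase in Caspase-Glo 3/7 luminescence indicates caspase activation.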

[3] = biological target: Cytochrome P450 3A4 (Homo sapiens) (UniProt P08684); assay: qHTS Assay for Inhibitors and Substrates of Cytochrome P450 3A4 (AID 884); further: on the % scale 0 is the no-effect control and ±100 the full control effect; nearly all actives have a fitted effect of over 50% in size
Chain of Cytochrome P450 3A4 (Homo sapiens) (P08684 whole entry, looked up): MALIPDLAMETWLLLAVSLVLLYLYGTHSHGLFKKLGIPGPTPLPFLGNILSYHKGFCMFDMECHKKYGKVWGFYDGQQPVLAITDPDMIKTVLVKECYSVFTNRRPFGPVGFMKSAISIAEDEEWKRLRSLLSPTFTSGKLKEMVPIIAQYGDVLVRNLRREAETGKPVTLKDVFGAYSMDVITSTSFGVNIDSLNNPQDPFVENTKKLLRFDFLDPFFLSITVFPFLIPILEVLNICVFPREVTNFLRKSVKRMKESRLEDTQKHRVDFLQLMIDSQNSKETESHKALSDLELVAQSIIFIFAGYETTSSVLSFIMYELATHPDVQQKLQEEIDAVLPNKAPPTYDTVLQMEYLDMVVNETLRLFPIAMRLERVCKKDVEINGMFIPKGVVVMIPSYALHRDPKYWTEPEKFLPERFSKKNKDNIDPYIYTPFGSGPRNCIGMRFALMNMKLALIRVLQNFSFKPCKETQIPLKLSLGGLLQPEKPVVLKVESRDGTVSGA
How it was run: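 20 nM human CYP3A4 with 25 uM Luciferin-PPXE (at KM) in 200 mM KPO4, preincubated 10 min with compound; NADPH regeneration started a 60 min RT reaction. Luciferin detected by luminescence, normalized to 57 uM ketoconazole as full inhibition.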

[4] = Cell Viability - LYMP2-001 (AID 921);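 further: 0% = DMSO only and full inhibition = tetraoctylammonium bromide control wells; nearly all actives have a fitted effect of over 70% in size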
How it was run: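 qHTS, 1536-well; lymphoblastoid cells, 24 hr compound, 37 C; ATP by CellTiter-Glo, 30 min RT; luminescence; Hill-fit AC50.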

[5] = Confirmation and Secondary Assay for Modulators of Hemoglobin Beta Chain Splicing at IVS2 705 locus (AID 930);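 further: HeLa cells stably expressing the EGFP-705 splicing reporter; GFP fluorescence per well restored by corrected splicing of the IVS2-705 intron in EGFP; % of control where 0% means no effect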
How it was run: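 First, HeLa EGFP-705 cells are seeded at 500/well in Optimem with 2% FCS and left overnight. Next, compound or DMSO is added for 2 days. Finally wells are laser-scanned and total peak GFP intensity scored.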

[6] = MultiTox-Fluor Cytotoxicity Assay - LYMP1-001 - Dead Cells (AID 946)
How it was run: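 LYMP1-001 lymphoblastoid cells (2500/well) treated 16 h at 37 C. Dead-cell protease cleavage of bis-AAF-R110 read at Ex/Em 485/520. Normalized to DMSO and 15 uM tetraoctylammonium bromide; AC50 from Hill fits.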

[7] = MultiTox-Fluor Cytotoxicity Assay - LYMP1-001 - Live Cells (AID 947);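 further: 0% = DMSO only and full inhibition = tetraoctylammonium bromide control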
[8] = Cell Viability - LYMP1-002 - Assay at 16 hr (AID 948);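 further: 0% = DMSO alone and full effect = 92 µM tetraoctylammonium bromide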
How it was run: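 Acute cytotoxicity is scored as a concentration-dependent fall in intracellular ATP in a human lymphoblastoid line (LYMP1-002) after 16 hr compound exposure at 37 C, measured by luciferase luminescence.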

[9] = MultiTox-Fluor Cytotoxicity Assay - LYMP1-002 - Live Cells (AID 955); further: on the % scale 0 is the no-effect control and ±100 the full control effect
How it was run: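 Read-out is live-cell protease activity (cell-permeant GF-AFC substrate, fluorescence Ex/Em=405/510), where a decrease indicates acute toxicity. Human lymphoblastoid cells were treated 16 hours at 37 C in a concentration series, and AC50 values came from standard Hill modelling.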

[10] = MultiTox-Fluor Cytotoxicity Assay - LYMP1-002 - Dead Cells (AID 960); further: nearly all actives have a fitted effect of over 60% in size
How it was run: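 LYMP1-002 cells 2500/well; 5 hr 37 C pre-incubation; compound 16 hr 37 C; MultiTox-Fluor reagent 60 min RT; dead-cell fluor Ex/Em 485/520. Norm. to DMSO (0%) vs 15 uM tetraoctylammonium bromide (100%); Hill AC50.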

[11] = MultiTox-Fluor Cytotoxicity Assay - LYMP1-003 - Dead Cells (AID 961); further: nearly all actives have a fitted effect of over 70% in size
How it was run: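 LYMP1-003 human lymphoblastoid cells (2500/well) exposed to compound 16 h at 37 C in complete medium; dead-cell protease read with bis-AAF-R110 fluorescence (Ex/Em 485/520) after 60 min at room temperature. Normalized to DMSO and 15 uM tetraoctylammonium bromide; AC50 from Hill fit.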

[12] = MultiTox-Fluor Cytotoxicity Assay - LYMP1-003 - Live Cells (AID 962);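 further: 0% = DMSO only and full loss = 92 µM tetraoctylammonium bromide; cytotoxic hits lower the live-cell protease signal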
How it was run: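 qHTS, 1536-well; 2500 cells/well LYMP1-003; 5 hr 37 C settle; cpd 16 hr 37 C; MultiTox-Fluor reagent 60 min RT; live-cell protease fluor. 405/510; Hill-fit AC50; tetraoctylammonium bromide pos. ctrl.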

[13] = Cell Viability - LYMP1-003 - Assay at 24 hr (AID 963);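 further: plate controls were DMSO only for no effect and tetraoctylammonium bromide positive control for full effect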
How it was run: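 Cells seeded at 2500/well, 5 hr at 37 C; compounds added; 24 hr at 37 C; CellTiter-Glo added, 30 min room temperature; luminescence read. Decrease in ATP taken as cytotoxicity, AC50 from Hill modelling.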

[14] = Cell Viability - LYMP1-003 - Assay at 40 hr (AID 964); further: on the % scale 0 is the no-effect control and ±100 the full control effect; nearly all actives have a fitted effect of over 60% in size
How it was run: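 Cells were seeded at 2500 per well and incubated 5 hr at 37 C. Compounds were added across a concentration series and left 40 hr at 37 C. CellTiter-Glo was added for 30 min at room temperature before luminescence reading.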

[15] = Cell Viability - LYMP2-003 (AID 965);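 further: cells exposed to compounds for 24 h before reading; 0% = DMSO only and full effect = 92 µM tetraoctylammonium bromide; nearly all actives have a fitted effect of over 50% in size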
How it was run: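 Acute cytotoxicity is scored as a concentration-dependent drop in intracellular ATP, measured by luciferase luminescence in human lymphoblastoid cells treated for 24 hours at 37 C. AC50 values derive from Hill-equation modelling.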

[16] = Cell Viability - LYMP2-004 (AID 966);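 further: plate controls were DMSO only for no effect and tetraoctylammonium bromide control for full effect; nearly all actives have a fitted effect of over 65% in size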
How it was run: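 Cells seeded 2500/well, rested 5 hr at 37 C, dosed across a concentration series, incubated 24 hr at 37 C, then CellTiter-Glo added for 30 min at room temperature and luminescence read. Hill fitting gave AC50.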

[17] = Cell Viability - LYMP2-005 (AID 967);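 further: plate controls were DMSO only for no effect and 92 µM tetraoctylammonium bromide control for full effect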
How it was run: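 qHTS viability screen in LYMP2-005 cells: 24 h at 37 C with compound, ATP luminescence via CellTiter-Glo, AC50 from Hill curves.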

[18] = Cell Viability - LYMP2-011 (AID 969);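 further: 0% = DMSO only and full inhibition = 92 µM tetraoctylammonium bromide; nearly all actives have a fitted effect of over 60% in size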
How it was run: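 2500 cells/well, 5 hr 37 C; compound added, 24 hr 37 C; CellTiter-Glo 30 min RT; luminescence. qHTS concentration-response, Hill-equation AC50. Tetraoctylammonium bromide positive control.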

[19] = Cell Viability - LYMP2-013 (AID 970);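 further: 0% = DMSO only and full inhibition = tetraoctylammonium bromide control; nearly all actives have a fitted effect of over 55% in size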
How it was run: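 qHTS; 2500 lymphoblastoid cells/well; 5 hr 37 C settle; cpd 24 hr 37 C; CellTiter-Glo, 30 min RT; luminescence. AC50 = Hill fit.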

[20] = Cell Viability - LYMP2-015 (AID 971);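 further: 0% = DMSO only and full effect = 92 µM tetraoctylammonium bromide; nearly all actives have a fitted effect of over 55% in size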
How it was run: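 Luminescent ATP read-out (CellTiter-Glo) served as the viability measure after lymphoblastoid cells were exposed to compounds for 24 hours at 37 C. Concentration-response data were fitted with the Hill equation to give AC50.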

[21] = Cell Viability - LYMP2-017 (AID 972); further: on the % scale 0 is the no-effect control and ±100 the full control effect; nearly all actives have a fitted effect of over 55% in size
How it was run: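 2500 cells/well, 5 h 37 C; cpd 24 h 37 C in complete medium; CellTiter-Glo, 30 min RT; luminescence (ATP). AC50 via Hill fit, qHTS.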

[22] = Cell Viability - LYMP2-019 (AID 973);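 further: 0% = DMSO alone and full effect = 92 µM tetraoctylammonium bromide; nearly all actives have a fitted effect of over 55% in size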
How it was run: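 Luminescent ATP read-out (CellTiter-Glo, 30 min room temperature) served as the viability measure after 24 hr treatment of lymphoblastoid cells at 37 C. Concentration-response data were fitted to the Hill equation for AC50.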

[23] = Cell Viability - LYMP2-021 (AID 974)
How it was run: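 Plate 2500 lymphoblastoid cells per well and incubate 5 hr at 37 C. Add compounds over a concentration range and incubate 24 hr at 37 C. Add CellTiter-Glo, wait 30 min at room temperature, read luminescence.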

CCCCOC(=O)c1ccccc1C(=O)OCCCC
inactive: outcome [1] | caspase-3 activation [2] -0.0975% [at 91.7 µM] | Potency [3] | Potency [4] | Potency [5] | Potency [6] | Potency [7] | Potency [8] | outcome [9] | Potency [10] | Potency [11] | Potency [12] | Potency [13] | Potency [14] | Potency [15] | Potency [16] | Potency [17] | Potency [18] | Potency [19] | Potency [20] | Potency [21] | Potency [22] | Potency [23]
